In the library only some 19% were active in any assay of this set; here they are far more common.
KB-3-1 tox: kills parental KB-3-1 adenocarcinoma cells; hit rate 1.4% among 400,000; KB-3-1 viability, CellTiter-Glo ATP luminescence, 72 h; Potency, µM (top dose mostly 46.1 µM), usual class: cytotoxic; also: nearly all actives have a fitted effect of over 60% in size
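72 h, 37 °C compound treatment of KB-3-1 parental cells; CellTiter-Glo added, 10 min, luminescence read. Data corrected against DMSO-only plates and normalized before curve fitting.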
HT1080 IDH1KD tx: toxicity to HT-1080 IDH1 knockdown cells (counter line); HT-1080 IDH1 knockdown viability, ATP luminescence, 48 h; Potency, µM (top dose mostly 46.1 µM), inactives show top-dose activity, negative = toxicity, most hits filed as cytotoxic; hit rate 2% among 360,000; AID 686971;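 also: 0% = DMSO wells and -100% = cell-free medium wells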
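Cytotoxicity counter-line: IDH1KD HT-1080, 48 h, CellTiter-Glo. Curves classed by r2, magnitude and activity.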
KB-V1 cytotox: kills drug-selected multidrug resistant KB-V1 cells; KB-V1 MDR cells viability, CellTiter-Glo, 72 h; Potency, µM (series often up to 46.1 µM), actives largely listed as cytotoxic; hit rate 3.4% among 400,000; AID 1347076; also: nearly all actives have a fitted effect of over 60% in size
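Readout: CellTiter-Glo luminescence, 10 min after addition. Cells: KB-V1 MDR subline, 72 h at 37 degrees C with compound. Analysis: corrected, normalized data fitted to concentration-effect curves.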
DT40 TDP1 CPT: growth inhibition of DT40 Tdp1-/-;hTDP1 cells with camptothecin (screen for TDP1 inhibitors); chicken DT40 Tdp1-/-;hTDP1 cells + 20 nM CPT, ATP luminescence, 48 h; Potency, µM (series often up to 46.2 µM), for the others: top-dose activity change, negative = growth inhibition, usual class: inhibitors; hit rate 12% among 420,000; AID 686979; also: nearly all actives have a fitted effect of over 55% in size
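Chicken DT40 Tdp1-/- cells complemented with human TDP1, 400 cells/well, exposed to compounds plus 20 nM camptothecin for at least 48 h at 37 C; viability read as ATP content by CellTiter-Glo luminescence.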
HT1080NT lethal: kills 2HG-producing HT-1080-NT fibrosarcoma cells; HT-1080-NT fibrosarcoma viability, CellTiter-Glo ATP luminescence, 48 h; hit rate 1.6% among 360,000; AID 686970; Potency, µM (titrated, usually from 46.1 µM), for inactives: top-dose activity, negative = less viability, actives largely listed as cytotoxic;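 also: NT is the 2HG producing partner of a matched IDH1 knockdown line; 0% = DMSO-treated cells and -100% = media-only wells without cells; nearly all actives have a fitted effect of over 55% in size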
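Read-out is CellTiter-Glo luminescence after 10 minutes at room temperature, following 48 hours' compound treatment of HT-1080-NT cells (750 cells/well, RPMI, 5% FBS, 37 degrees C).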
TDP1 cell noCPT: qHTS for Inhibitors of human tyrosyl-DNA phosphodiesterase 1 (TDP1): qHTS in cells in absence of CPT; DT40 Tdp1-/- hTDP1 cells, no CPT, ATP luminescence, 48 h; Potency, µM (doses to about 46.2 µM), for the others: at the top dose activity change, negative = growth inhibition, usual class: inhibitors; hit rate 15% among 420,000; AID 686978, 2013; also: nearly all actives have a fitted effect of over 55% in size
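Camptothecin absent (DMSO only). Human TDP1-complemented DT40 knockout cells, 400 cells/well, 37 °C for minimum 48 hr; ATP measured via CellTiter-Glo, 30 min dark incubation, luminescence.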
Starred values were filed as active, the others as inactive; i = inactive; ? = inconclusive; . = not tested or not shown; [ ] = remark or other dose. Calls follow the shape of the dose curve; as a rule, active = well fitted curve in the direction sought with a large enough effect; inconclusive = small, poorly fitted or top-dose-only effect, or another doubt; inactive = no such curve, though single readings can be large; an effect the other way counts as inactive or inconclusive. Unless noted, % is scaled to controls: 0 for no effect and ±100 for the full control effect; potency is read from the fitted curve at half-maximal effect.

SMILES	KB-3-1 tox	HT1080 IDH1KD tx	KB-V1 cytotox	DT40 TDP1 CPT	HT1080NT lethal	TDP1 cell noCPT
O=C1CC(/C=C/c2cccnc2)=Nc2ccccc2N1	?	?	?	13µM*	-0.2%	16.4µM*
Fc1ccc(-c2nnc(NC3=NCCCCC3)o2)cc1	?	?	i	?	?	13µM*
Cc1ccc(S(=O)(=O)N2CCN(CC(O)c3ccccc3)CC2)cc1C (stereo unspecified)	i	1.5%	?	-12.6%	9.4%	-2.2%
Nc1ncnc(Nc2ccccn2)c1[N+](=O)[O-]	i	-5.1%	i	-24.4%	-1.8%	23.1µM*
COc1ccc(C(=O)NCC(c2ccco2)N2CCc3ccccc32)c(OC)c1 (stereo unspecified)	i	-16.0%	?	?	-0.2%	7.31µM*
Cc1ccc(-n2nc(C)c3c(C(F)(F)F)cc(-c4cccnc4)nc32)cc1Cl	.	.	.	0.3%	.	1.1%
COc1ccc(-c2csc(NC(=O)c3ccco3)n2)cc1	i	3.6%	i	-6.2%	9.9%	-13.1%
Cc1ccc2nc(-c3ccc(C)o3)c(NC3CCCC3)n2c1	.	-16.2%	.	11.2µM*	-22.4%	12.6µM*
CCC(=O)N1c2ccc(S(=O)(=O)CCC(=O)NCc3ccc(OC)cc3)cc2CC1C (stereo unspecified)	i	.	i	?	.	?
CCc1cc2ccccc2nc1Cl	i	6.7%	i	0.1%	?	15.4%
COc1ccccc1Nc1nc(-c2sc(NC(=O)c3ccco3)nc2C)cs1	?	-9.0%	i	16.4µM*	?	14.6µM*
COc1ccc(C(O)c2nc(-c3cc(F)cc(Cl)c3)cs2)cc1 (stereo unspecified)	i	?	i	?	-24.5%	?
Cc1ccc(Cn2ccnc2SCC(=O)Nc2nnc(C)s2)cc1	i	.	i	-4.3%	.	-0.9%
Cc1cccc(OC(C)C(=O)Nc2nc(-c3cccnc3)cs2)c1 (stereo unspecified)	i	-16.3%	?	?	-8.1%	?
COc1cccc(CN2CCN(C(=O)c3cc(-c4cccnc4)nc4ccc(C)cc34)CC2)c1	i	-11.8%	23.1µM*	23.1µM*	-18.4%	11.6µM*
NS(=O)(=O)c1cccc(NC(=O)CN2CCc3ccccc32)c1	i	-6.7%	i	?	-15.5%	-1.8%
Cc1cc(NC(=O)Cn2cnc3sc(C)c(C)c3c2=O)no1	i	-10.8%	i	-2.6%	0.2%	-10.1%
Cc1ccc(C(=O)O/N=C(\N)c2ccccn2)c(C)c1	?	14.6µM*	?	?	16.4µM*	-23.6%
O=C(NCc1ccccc1)C1CCN(S(=O)(=O)c2ccc(N3CCCC3=O)cc2)CC1	i	-0.1%	i	-19.9%	-2.3%	20.6µM*
COc1ccc(C(=O)N(Cc2ccc(N(C)C)cc2)CC2CCCO2)cc1 (stereo unspecified)	.	.	.	?	.	-15.6%
COc1ccc(NC(=O)Cn2nnc(-c3ccccc3F)n2)cc1	i	-13.4%	i	-13.5%	-5.1%	-27.0%
C/C(=N\Nc1ccc(S(=O)(=O)Nc2ccccc2)cc1[N+](=O)[O-])c1ccc(N2CCOCC2)cc1	i	-0.8%	i	14.6µM*	1.4%	2.59µM*
COc1ccc(-c2csc(Cc3nnc(N4CCOCC4)n3-c3ccccc3)n2)cc1	i	0.8%	18.4µM*	?	11.9%	?
Cc1c(NC(=O)c2ccc(COc3ccc4ccccc4c3)o2)c(=O)n(-c2ccccc2)n1C	20.6µM*	1.7%	7.31µM*	?	0.1%	23.1µM*
COc1cc(C(=O)Nc2cccc3cccnc23)cc(OC)c1OC	i	-12.3%	?	?	-5.1%	25.9µM*
SMILES	KB-3-1 tox	HT1080 IDH1KD tx	KB-V1 cytotox	DT40 TDP1 CPT	HT1080NT lethal	TDP1 cell noCPT
Cc1ccccc1NC(=O)CSc1nc(-c2ccco2)nc2cc(=O)[nH]n12	i	.	?	8.3%	.	-1.5%
COc1ccc(CNC(=O)C(c2ccco2)N(C(=O)c2csnn2)c2cccc(C)c2C)cc1 (stereo unspecified)	i	-0.7%	i	?	-0.9%	23.1µM*
Clc1ccc(OCCn2ccnc2)c(Cl)c1	i	5.6%	?	-16.2%	7.3%[9.24 µM]	-17.4%
O=C(C(O)c1ccccc1)N1CCN(S(=O)(=O)c2ccc(C(F)(F)F)cc2)CC1 (stereo unspecified)	i	-1.5%	?	1.3%	10.1%	-1.9%
CCn1c2ccccc2c2cc(Nc3cc(C)nc4ncnn34)ccc21	0.231µM*	1.03µM*	?	0.92µM*	0.581µM*	0.581µM*
CCOC(=O)[C@]12Cc3c(cc(OC)c(OC)c3OC)[C@H]1N(Cc1ccccc1)C(=O)c1cc(F)c(F)cc12	?	?	?	?	?	25.9µM*
CCCCOc1ccc(CONS(=O)(=O)c2ccc(NC(C)=O)cc2)cc1Cl	i	-5.9%	14.6µM*	13µM*	-5.9%	14.6µM*
Cc1cc(C)c(NC(=O)C(C)Sc2nc3ccc(N4C(=O)c5ccccc5C4=O)cc3s2)c(C)c1 (stereo unspecified)	i	4.1%	i	?	-1.8%	35.5µM*
